Inconclusive results are not listed. Activity calls are given as the source filed them. The call rests on the fitted dose curve; tested in HEK293 reporter line. Square brackets hold non-standard residues; d marks the D form. Peptide text beside a SMILES is read from it. * marks the point of attachment. Sta = CC(C)C[C@H](N)[C@@H](O)CC(=O)O; Isovaleryl = CC(C)CC(=O)*
Assay: qHTS for Inhibitors of the Functional Ribonucleoprotein Complex (vRNP) of Lassa (LASV) Arenavirus: LASV Primary Screen - GLuc reporter signal (AID 1347082); further: nearly all actives have a fitted effect of over 60% in size
Conditions: LASV minigenome vRNP, Gaussia luciferase reporter; series mostly up to 57.5 µM; activity change, negative = inhibition: at the top concentration
For `CC(=O)OCC1=C(C(=O)O)N2C(=O)[C@@H](NC(=O)CSc3ccncc3)[C@H]2SC1`, the “activity change, negative = inhibition” value was 1.2% (inactive). With `CCCCC/C=C\C/C=C\CCCCCCCC(=O)NC(C)c1ccccc1` (stereo unspecified) the “activity change, negative = inhibition” value was -19.2% (inactive). With `N[C@@H](Cc1ccc(O)cc1)C(=O)O` the activity change, negative = inhibition was 4.89% [at 11.5 µM] (inactive). In the case of `COc1cc(OC)cc(OC)c1`, the “activity change, negative = inhibition” value is reported as -3.06% (inactive). With `O=Cc1ccccc1C=O` the “activity change, negative = inhibition” value was -15.3% (inactive). With `CCCCCOc1ccccc1/C(=C\SC)n1ccnc1` the “activity change, negative = inhibition” value was -23.1% (inactive). In the case of `CC(C)CC(=O)N[C@H](C(=O)N[C@H](C(=O)N[C@@H](CC(C)C)[C@@H](O)CC(=O)N[C@@H](C)C(=O)N[C@@H](CC(C)C)[C@@H](O)CC(=O)O)C(C)C)C(C)C` (Isovaleryl-VV[Sta]A[Sta]-OH), the “activity change, negative = inhibition” value is reported as 1.03% (inactive). With `CCOc1ccc(NC(C)=O)cc1` the “activity change, negative = inhibition” value was 7.74% (inactive). In the case of `CNc1c2c(nn1C)CCCC2`, the “activity change, negative = inhibition” value is reported as -12.4% (inactive). With `C/C(=C(\CCOP(=O)(O)O)SC(=O)c1ccccc1)N(C=O)Cc1cnc(C)nc1N` the activity change, negative = inhibition was 1.78% [at 5.82 µM] (inactive). In the case of `Cn1cnc2c1c(=O)[nH]c(=O)n2C`, the Potency is reported as “inactive”. For `O=C1NCN(c2ccccc2)C12CCN(CCCC(c1ccc(F)cc1)c1ccc(F)cc1)CC2`, the “activity change, negative = inhibition” value was -18.4% (inactive). For `C[N+]12CCC(CC1)C(OC(=O)C(O)(c1ccccc1)c1ccccc1)C2` (stereo unspecified), the “activity change, negative = inhibition” value was -0.576% (inactive). In the case of `CCCC(=O)O[C@]1(C(=O)CC)CC[C@H]2[C@@H]3CCC4=CC(=O)CC[C@]4(C)[C@H]3[C@@H](O)C[C@@]21C`, the “activity change, negative = inhibition” value is reported as -2.25% (inactive). For `CC1(c2ccccc2)OC(C(=O)O)=CC1=O` (stereo unspecified), the “activity change, negative = inhibition” value was 2.64% (inactive). For `CN(C(=O)CCCOc1ccc2[nH]c(=O)ccc2c1)C1CCCCC1`, the Potency was “inactive”. With `CCN(CC)CCOc1ccc(Cc2ccccc2)cc1` the “activity change, negative = inhibition” value was -14.8% (inactive). For `O=C(CCCN1CC=C(n2c(=O)[nH]c3ccccc32)CC1)c1ccc(F)cc1`, the “activity change, negative = inhibition” value was -37.8% (inactive). For `Clc1ccc2c(c1)CCc1cccnc1C2=C1CCNCC1`, the “activity change, negative = inhibition” value was -63.5% (inactive). For `CNC(=O)c1c(I)c(NC(=O)CCCCC(=O)Nc2c(I)c(C(=O)O)c(I)c(C(=O)NC)c2I)c(I)c(C(=O)O)c1I`, the “activity change, negative = inhibition” value was -2.44% (inactive). For `O=S1(=O)OC(c2ccc(O)cc2)(c2ccc(O)cc2)c2ccccc21`, the “activity change, negative = inhibition” value was -4.07% (inactive). In the case of `COc1cc(NS(=O)(=O)c2ccc(N)cc2)nc(OC)n1`, the Potency is reported as “inactive”.

Assay: qHTS for Inhibitors of the Functional Ribonucleoprotein Complex (vRNP) of Lassa (LASV) Arenavirus: Viability assay - alamar blue signal for LASV Primary Screen (AID 1347083); further: nearly all actives have a fitted effect of over 80% in size
Conditions: cell viability, alamar blue fluorescence (LASV minigenome counter-screen); series mostly up to 57.5 µM; activity change, negative = reduced viability: at the top concentration
In the case of `Cn1c(=O)c2c(ncn2C)n(C)c1=O`, the Potency is reported as “inactive”. With `CN(C)CCn1nnnc1SCC1=C(C(=O)O)N2C(=O)[C@@H](NC(=O)Cc3csc(N)n3)[C@H]2SC1` the “activity change, negative = reduced viability” value was -2.78% (inactive). In the case of `CN(CCCN1c2ccccc2CCc2ccccc21)CC(=O)c1ccc(Cl)cc1`, the “activity change, negative = reduced viability” value is reported as 4.41% (inactive). In the case of `O=C(NCC1CN(c2ccc(N3CCOCC3=O)cc2)C(=O)O1)c1ccc(Cl)s1` (stereo unspecified), the Potency is reported as “inactive”. With `CC(C)(C)C(=O)OCOC(=O)[C@@H]1N2C(=O)[C@@H](NC(=O)[C@H](N)c3ccccc3)[C@H]2SC1(C)C` the “activity change, negative = reduced viability” value was -1.48% (inactive). In the case of `Oc1ccc(CCNCCCCCCNCCc2ccccc2)cc1O`, the “activity change, negative = reduced viability” value is reported as -12.1% (inactive). With `CCCOc1ccccc1-c1nc2n[nH]nc2c(=O)[nH]1` the Potency was “inactive”. With `CCOC(=O)C(=O)CCc1ccccc1` the “activity change, negative = reduced viability” value was 8.81% (inactive). For `Nc1ccc2c(c1)CN1C(=O)c3ccccc3C1=N2`, the “activity change, negative = reduced viability” value was -4.27% [at 24.7 µM] (inactive). In the case of `C[C@@H]1CCC[C@H](C)N1CCCC(O)(c1ccccc1)c1ccccn1` (stereo partly specified), the “activity change, negative = reduced viability” value is reported as -5.35% (inactive). In the case of `COc1ccc2c(c1)c(CC(=O)O)c(C)n2C(=O)c1ccc(Cl)cc1`, the Potency is reported as “inactive”. In the case of `O=C(O)c1cccnc1Nc1cccc(C(F)(F)F)c1`, the Potency is reported as “inactive”. In the case of `CCC(=O)O[C@]1(C(=O)COC)[C@@H](C)C[C@H]2[C@@H]3CCC4=CC(=O)C=C[C@]4(C)C3(F)[C@@H](O)C[C@@]21C` (stereo partly specified), the “activity change, negative = reduced viability” value is reported as -5.22% (inactive). With `C1CCN2C[C@@H]3C[C@@H](CN4CCCC[C@@H]34)[C@H]2C1` the “activity change, negative = reduced viability” value was 1.43% (inactive). In the case of `O=C(CCCCC(=O)Nc1c(I)cc(I)c(C(=O)O)c1I)Nc1c(I)cc(I)c(C(=O)O)c1I`, the “activity change, negative = reduced viability” value is reported as 7.82% (inactive). In the case of `Cc1nc(C2CCCCC2)c(-c2ccc(S(N)(=O)=O)c(F)c2)o1`, the “activity change, negative = reduced viability” value is reported as 7.33% (inactive). In the case of `O=C(CCCN1CCC(O)(c2ccc(Br)cc2)CC1)c1ccc(F)cc1`, the “activity change, negative = reduced viability” value is reported as 16.7% (inactive). For `CC(=O)OCC1=C(C(=O)O)N2C(=O)[C@@H](NC(=O)CSc3ccncc3)[C@H]2SC1`, the “activity change, negative = reduced viability” value was -16.4% (inactive). In the case of `CCCCC/C=C\C/C=C\CCCCCCCC(=O)NC(C)c1ccccc1` (stereo unspecified), the “activity change, negative = reduced viability” value is reported as 3.81% (inactive). For `N[C@@H](Cc1ccc(O)cc1)C(=O)O`, the activity change, negative = reduced viability was 15.7% [at 11.5 µM] (inactive). For `COc1cc(OC)cc(OC)c1`, the “activity change, negative = reduced viability” value was 8.29% (inactive). For `O=Cc1ccccc1C=O`, the “activity change, negative = reduced viability” value was 4.77% (inactive). With `CCCCCOc1ccccc1/C(=C\SC)n1ccnc1` the “activity change, negative = reduced viability” value was -49.2% (inactive). With `CC(C)CC(=O)N[C@H](C(=O)N[C@H](C(=O)N[C@@H](CC(C)C)[C@@H](O)CC(=O)N[C@@H](C)C(=O)N[C@@H](CC(C)C)[C@@H](O)CC(=O)O)C(C)C)C(C)C` (Isovaleryl-VV[Sta]A[Sta]-OH) the “activity change, negative = reduced viability” value was 5% (inactive).

Reference: PubChem BioAssay (NCATS)
On the % scale 0 is the no-effect control and ±100 the full control effect.
